Potency data for 21 molecules are collected here from PubChem BioAssay AID624417 (National Center for Advancing Translational Sciences (NCATS), 2012).

Among all 410,000 compounds or so, about 6,400 (1.6%) were called active. A call without a number means that no potency is given here. Not shown: some 20% with an inconclusive outcome. Calls follow the shape of the dose curve; as a rule, active = well fitted inhibition curve with a large enough effect; inconclusive = small, poorly fitted or top-dose-only effect; inactive = no such curve, though single readings can be large or run the other way. Many of the other results were omitted from the sample, so actives are more common in it than they were.
Potency is read from the fitted curve at half-maximal effect.

Sequence of Glucagon-like peptide 1 receptor (Homo sapiens) (P43220 whole entry, looked up): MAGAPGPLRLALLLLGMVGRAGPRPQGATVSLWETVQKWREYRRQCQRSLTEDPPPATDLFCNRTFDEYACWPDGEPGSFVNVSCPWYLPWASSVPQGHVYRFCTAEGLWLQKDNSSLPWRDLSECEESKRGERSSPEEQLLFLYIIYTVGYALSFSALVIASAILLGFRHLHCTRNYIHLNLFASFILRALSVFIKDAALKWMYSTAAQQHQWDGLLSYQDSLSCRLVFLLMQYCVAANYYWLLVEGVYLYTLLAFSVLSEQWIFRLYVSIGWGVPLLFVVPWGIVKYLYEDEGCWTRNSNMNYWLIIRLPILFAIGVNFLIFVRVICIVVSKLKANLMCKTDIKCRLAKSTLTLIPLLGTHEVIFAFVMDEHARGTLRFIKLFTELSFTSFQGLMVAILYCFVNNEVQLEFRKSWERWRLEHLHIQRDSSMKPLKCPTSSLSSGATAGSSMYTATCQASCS

This assay addresses Glucagon-like peptide 1 receptor (Homo sapiens) (UniProt P43220). Nature of the assay: qHTS of GLP-1 Receptor Inverse Agonists (Inhibition Mode). Also: nearly all actives have a fitted effect of over 55% in size. As to conditions: HEK293 GLP-1R CRE-luciferase, luminescence, 24 h; series mostly up to 38.3 µM. An excerpt: The overall goal of this project was to develop a novel assay for discovering small molecule ligands for class B1 G protein-coupled receptors (GPCRs). Very few agonists (or inverse agonists in inhibition mode) with generally weak activity for this entire group of physiologically important receptors are known to date. To establish proof-of-principle that this critical bottleneck can be overcome with a suitable screening approach, our studies focused on the class B1 receptor for glucagon-like peptide-1 (GLP-1R), a potential therapeutic target for diabetes and neurodegenerative disease. The assay was developed using a cell-based functional readout. Toward this goal, stably transfected HEK293 cell clones were established that co-express (i) a cAMP-responsive luciferase reporter gene, and (ii) constitutively active GLP-1R that upon ligand interaction inhibit (inverse agonists) the luciferase activity. In addition, two control cell lines were developed: (i) one that express only the cAMP-responsive reporter gene to enable initial exclusion of GLP-1R independent effects of candidate probes; and (ii) one with the reported gene cloned with another constitutively active orphan receptor GPR119 to enable exclusion of GLP-1R independent inhibitor effects of candidate inverse agonists. To that end, this assay was optimized for 1536-well format and screened against the MLSMR. […] NIH Molecular Libraries Probe Production Network [MLPCN] NIH Chemical Genomics Center [NCGC] Grant: NS064851 PI Name: Martin Beinborn, Tufts Medical Center
Six ul of cell suspension (200 cells/uL in DMEM + 10% Nu serum + 1% pen-strep) is dispensed in a white solid 1536-well plate. The plates are incubated for 12 hours at 37 deg C at 5% CO2 followed by addition of 23 nL compounds. After 24 hr incubation at 37 deg C and 5% CO2, 3 uL of luciferase assay detection reagent is added. A luminescence read is obtained on the PerkinElmer Viewlux after 12 min incubation at room temperature.
(In general: qHTS replaces the single test concentration by a dilution series.)
Take `Cc1ccc(OC(=O)N(C)C[C@@H]2OCc3cnnn3CCCC(=O)N([C@H](C)CO)C[C@@H]2C)cc1`: the Potency entry is “inactive”.

For `CCC(C)(O)C(=O)OC1C(=O)OC2CC3C(C)=CC(=O)C(O)C3(C)C3C4(O)OCC23C1C(C)C4O` (stereo unspecified), the Potency entry is “inactive”.

`O=Cc1cn(Cc2ccc(F)cc2Cl)c2ccccc12`: the Potency is 10 µM (active).

For the molecule `CC1C(=O)OC2CCN3CC=C(COC(=O)C(C)(O)C1(C)O)C23` (stereo unspecified), the Potency entry was “inactive”.

Take `CCC1(CC(C)c2ccccc2)C(=O)NC(=O)NC1=O` (stereo unspecified): the Potency result is “inactive”.

As to `O=C(C1CCN(S(=O)(=O)c2ccc(Br)s2)CC1)N1CCN(c2ccccc2)CC1`, the Potency entry is “inactive”.

For the molecule `CCOc1ccc(CC(=O)NCCc2csc3nc(-c4ccccc4F)nn23)cc1`, the Potency result was “inactive”.

Regarding `COC(=O)CN(CCCl)P1(=O)OCCCN1CCCl` (stereo unspecified), the Potency result is “inactive”.

Regarding `Cc1nc2ccc(N3CCN(C)CC3)cc2nc1C`, the Potency entry was “inactive”.

Consider `CC12CCC3C(CCC4CC(=O)CCC43C)C1CC(=NO)C2=O` (stereo unspecified), for which the Potency result is “inactive”.

In the case of `CCC(=O)OC(Cc1ccccc1)(c1ccccc1)C(C)CN(C)C` (stereo unspecified), the Potency entry is “inactive”.

Take `Oc1ccc2c3c1OC1[C@H](O)CC[C@@]4(O)[C@@H](C2)N(CC2CC2)CC[C@]314` (stereo partly specified): the Potency entry was “inactive”.

On to `S=C(NCCc1ccccc1)N1Cc2cc(N3CCOCC3)ccc2-n2nncc2C1`, for which the Potency result was “inactive”.

Consider `CC(=O)Nc1cc(-c2cccc(CO)c2)cn2c(-c3cccc(C(F)(F)F)c3)cnc12`, for which the Potency result was “inactive”.

On to `CC(=CCOc1ccc2ccc(=O)oc2c1)C1=CC(=O)C(C)(C)O1`, for which the Potency was 2.24 µM (active).

Consider `COC(=O)C1=C(c2cccc(OCc3ccccc3)c2)C[C@@H]2CC[C@H]1N2C(=O)NCc1ccc(Br)cc1`, for which the Potency is 12.6 µM (active).

With `COc1ccc(C2CC(c3cccs3)=NN2c2nc(C)c(C(C)=O)s2)cc1OC` (stereo unspecified), the Potency entry was “inactive”.

As to `C=C(C)C1(CCCC)C(=O)NC(=S)NC1=O`, the Potency entry is “inactive”.

For the molecule `O=C1C2(Cl)C3(Cl)C4(Cl)C(Cl)(Cl)C5(Cl)C3(Cl)C1(Cl)C5(Cl)C24Cl` (stereo unspecified), the Potency is 4.47 µM (active).

Take `O=c1c2ccccc2nc(CBr)n1-c1ccc(Cl)cc1`: the Potency result was “inactive”.

Take `CCOC(=O)c1cccc(C2=C(CNC(=O)c3ccncc3)[C@H]3CC[C@@H](C2)N3Cc2ccccc2)c1`: the Potency result was “inactive”.
